# Experimental data: PubChem BioAssay (NCI)
# Compounds without any hit were thinned out: in the full panel of roughly 79,000, 15% have a hit. A number with no mark means an inactive call. The source made the active and inactive calls. No stated cut-off is given here; in the data, active means growth inhibition above about 70%; inactive means the rest.
# How the values were obtained:
# [1] = NCI Yeast Anticancer Drug Screen. Data for the rad50 strain (AID 155);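 further: 0% = growth of vehicle-only cultures of the same strain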; settings: S. cerevisiae rad50 strain growth inhibition; at 50.0 µM; stronger effect = higher value
# Outline: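 Cells are treated with compound, grown, and their growth is then scored against vehicle-only cultures of the same repair-deficient yeast strain.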
# [2] = NCI Yeast Anticancer Drug Screen. Data for the mec2-1 strain (AID 157); settings: S. cerevisiae mec2-1 strain, at 50.0 µM, stronger effect = higher value
# Outline: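 Readout is yeast growth inhibition, normalised to vehicle-treated controls, in the mec2-1 strain exposed to compound.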
# [3] = NCI Yeast Anticancer Drug Screen. Data for the sgs1 mgt1 strain (AID 161);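 further: 0% = growth of cultures given vehicle only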; settings: S. cerevisiae sgs1 mgt1 strain, at 50.0 µM, stronger effect = higher value
# Outline: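 This yeast growth screen uses a strain with defined DNA-repair lesions; compound-treated growth is compared with vehicle-treated growth.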
# [4] = NCI Yeast Anticancer Drug Screen. Data for the cln2 rad14 strain (AID 165);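 further: 0% = growth equal to vehicle treated cultures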; settings: S. cerevisiae cln2 rad14 strain, at 50.0 µM, stronger effect = higher value
# Outline: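 Relative to vehicle controls, growth inhibition of compound-treated cln2 rad14 yeast was recorded.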
# [5] = NCI Yeast Anticancer Drug Screen. Data for the bub3 strain (AID 167); settings: S. cerevisiae bub3 mutant strain, at 50.0 µM, stronger effect = higher value
# Outline: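 Part of a panel of yeast mutants defective in DNA damage repair or cell cycle regulation. Each strain is grown with compound, and inhibition is calculated relative to solvent-treated cultures.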
# [6] = NCI Yeast Anticancer Drug Screen. Data for the mlh1 rad18 strain (AID 175); settings: S. cerevisiae mlh1 rad18 strain growth inhibition; at 50.0 µM; stronger effect = higher value
# Outline: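 Test agents were incubated with a yeast strain of defined genotype (DNA damage repair defect). Inhibition of growth was derived by comparison with vehicle-exposed cultures.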
SMILES,growth inhibition [1],growth inhibition [2],growth inhibition [3],growth inhibition [4],growth inhibition [5],growth inhibition [6]
CCCCCCCCCCCCCCCCOc1ccc(-c2cc(=O)n(C)n2C)cc1OC,-14.1%,-27.2%,-9.3%,-0.15%,-8.55%,-16.2%
CC(=O)CC(C)(C)S(=O)(=O)c1ccc(C)cc1,4%,-5.05%,24.4%,-26.4%,11.8%,5.05%
COc1ccc(-c2cc(=O)c3c(O)cc(O)cc3o2)cc1Oc1ccc(-c2cc(=O)c3c(O)cc(O)cc3o2)cc1,15.6%,-12.2%,-12.3%,2.35%,-3.7%,5.1%
COc1cc2c(c(OC)c1OC)CCCC2=O,0.2%,-10.4%,-4.5%,-130%,-4.7%,-4.9%
O=C(O)/C=C(\CC(=O)O)C(=O)O,12.8%,11.9%,-21.9%,8.15%,-21.1%,1.15%
O=C(O)C(Cc1ccccc1)c1ccccc1 (configuration not stated),-39.4%,-12.4%,-11.8%,-21.4%,9.4%,2.85%
COc1ccc(N=Nc2sc(N)nc2-c2cccc([N+](=O)[O-])c2)cc1,5%,4.85%,10.1%,-13.8%,8.6%,11.7%
COc1ccc(Cl)cc1C(c1cc(Cl)ccc1OC)C(Cl)(Cl)Cl,-7.35%,-1.6%,-9.05%,-23.6%,-16.6%,-13.4%
CCC(C(=O)O)C(C)(C)C (configuration not stated),6.8%,0.55%,1.8%,-4.9%,-0.3%,9.3%
CCCOCOCCC,-22.5%,0.05%,-13.2%,-28.4%,11.7%,-27.5%
OC(c1cc(C(F)(F)F)nc2c(Cl)cc(Cl)cc12)C1CCCCN1 (configuration not stated),7.2%,-22.4%,-5%,-3.4%,8.75%,22.9%
Cn1c(=O)n2n(c1=O)C1C=CC2C2C=C(c3ccccc3)C21 (configuration not stated),-18.4%,-1.35%,-0.8%,1.75%,36.5%,0.3%
O=C(Cc1ccccc1)NN1C(=O)/C(=C\c2ccc(O)cc2)SC1=Nc1ccccc1,5.5%,-1.05%,28.9%,4.4%,-9.75%,19.9%
O=C(O)CC1CCCc2ccccc2C1=O (configuration not stated),34.3%,46.3%,18.1%,25.9%,48.5%,17.9%
Cc1ccc(S(=O)(=O)OCC(c2ccccc2)C(F)(F)F)cc1 (configuration not stated),-3.25%,-14.2%,12.4%,-23.7%,18.6%,-1%
Cn1c(=O)c2snnc2n(C)c1=O,-2.75%,-2.65%,-2.65%,-9.5%,2.9%,-16.6%
Nc1c(S(=O)(=O)O)cc(Nc2cccc(S(=O)(=O)/C=C/S(=O)(=O)O)c2)c2c1C(=O)c1ccccc1C2=O,8.4%,-28.9%,-1.2%,-2.45%,0.85%,-14.2%
Cc1ccc(S(=O)(=O)OC(c2ccc(C(OS(=O)(=O)c3ccc(C)cc3)(C(F)(F)F)C(F)(F)F)cc2)(C(F)(F)F)C(F)(F)F)cc1,4.45%,6.65%,-17.8%,10.8%,4.4%,4.7%
CC(=O)OC1COC(N2C(=O)C(=O)c3cc(Br)c([N+](=O)[O-])cc32)C(OC(C)=O)C1OC(C)=O (configuration not stated),14.3%,12.2%,-10.6%,-1.9%,-9.6%,1.3%
Cc1cc(C)nc(N)c1,3.75%,-11.8%,-0.4%,-21.8%,-3.25%,3.05%
CC(=O)NC(CSC1=C2NC(=O)\C=C/C=C/C=C\C(C)C(O)CC(=O)/C(C)=C\CC(O)/C=C/C(C)C(O)C(C)C=C(C)C(=O)c3c(O)c(C)cc(c3C1=O)C2=O)C(=O)O (configuration not stated),1.1%,7.95%,36.6%,23.3%,15.4%,8.45%

SMILES,growth inhibition [1],growth inhibition [2],growth inhibition [3],growth inhibition [4],growth inhibition [5],growth inhibition [6]
CC1CC=[N+]([O-])C1(C)C (configuration not stated),-6.6%,-18.1%,14.2%,-12.2%,16.7%,-11.1%
COc1cc2c3c(c1OC)C1(C=CC(=O)C=C1)CC3NCC2 (configuration not stated),-45.9%,-4.8%,-8.5%,-10.1%,-18.9%,-45.6%
COc1ccc2ncc(COC(=O)Nc3ccccc3)c(COC(=O)Nc3ccccc3)c2c1,22%,-6.2%,11.8%,5.65%,-7.4%,6.1%
O=C(N/C(=C\c1ccc([N+](=O)[O-])cc1)c1nc2ccccc2[nH]1)c1ccccc1,29.1%,6.55%,8.35%,-37.9%,17.9%,23.8%
O=C1CC(c2ccccc2)OC(c2ccccc2Cl)C1 (configuration not stated),-1.25%,-8.35%,-39.5%,-20.7%,-5.85%,9.1%
O=[N+]([O-])c1cc2no[n+]([O-])c2cc1N1CCOCC1,98.8% (active),99.3% (active),99.2% (active),98.4% (active),99% (active),99.2% (active)
O=c1c2cccnc2ncn1CCN1CCCC1,5.25%,-11.6%,-3.5%,8.4%,-1.8%,21.1%
CCN(CC)/N=C\c1c2ccccc2cc2ccccc12,19.8%,11.2%,7.7%,9.4%,13.3%,60.4%
NC(=O)NC(N)=O,13.3%,-10.4%,-9.95%,-34.1%,18.9%,21.9%
Cc1cc(=O)n2[nH]nnc2n1,10.5%,17.6%,26.4%,13.2%,12.5%,14.2%
COc1ccc(N=Nc2c(C)nn(C(=O)c3ccncc3)c2C)cc1,-21.9%,-3.75%,13.4%,-1.2%,11.4%,-10.1%
[N-]=[N+]=CC(=O)CCN1C(=O)c2ccccc2C1=O,-9.85%,-0.85%,-4.75%,-3.85%,1.15%,-1.55%
CCOC(=O)Nc1cccc(F)c1,-10.9%,14.7%,22.9%,-44.6%,-21.1%,-0.5%
Nc1ccc(NC(=O)Nc2ccc(N)cc2)cc1,24.5%,4.3%,16.8%,9.15%,10.8%,20.4%
N=C(N)/N=C(/C=C/c1ccccc1)CC1OC(=O)c2ccccc21 (configuration not stated),-6.95%,-10.7%,-22.6%,-2.85%,-28.8%,-24.3%
COc1cc(C(=O)O)cc(O)c1OC,4.95%,-4.5%,-2.85%,-6.25%,2.4%,8.45%
O=C1CCNC/C1=C\c1ccccc1,6.25%,-14.3%,8.9%,13.4%,-19.2%,6.55%
Nc1cc2c(cn1)[nH]c1ccccc12,2.9%,-14.8%,-13.8%,-16.4%,5.6%,-2.35%
O=c1[nH]c(=O)n(COCc2ccccc2)c2ccc(Br)cc12,-7.55%,-9.5%,-2.75%,-20.4%,-6.95%,-61.5%
Cc1c(Cl)ccc2nc3ccccc3nc12,32.4%,18.8%,12.7%,-4.85%,61.6%,34.5%
Cc1nn(C(=O)c2cccnc2)c(-c2ccccc2)c1N=Nc1ccc(C(=O)O)cc1,-16.5%,11.2%,4.65%,29.4%,-2.8%,18.8%
